The record followed here is the supplement of paper PMC10338343.

± gives the standard deviation.

One test relates to MILI (PIWIL2) piRISC loaded with L1MC piRNA (26 nt). Briefly: pre-steady-state target cleavage rate (min^-1); guide: L1MC piRNA 5'p-UAACUAAAUACUAUGCAAGCUGUAGG; MIWI and MILI are mouse PIWI proteins and EfPiwi is from a freshwater sponge; tags in brackets are library labels; higher = faster piRNA-guided slicing of the target. Conditions: auxiliary factor: 500 nM mouse GTSF1. As for the experimental part:
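Cleave-'n-Seq: a library of target RNAs (target site embedded in constant flanks, ACAGCATTCCGCGTTAGTGATATCCG... 5' flank; DNA-blocked outside the site) at 0.1 nM was incubated with 1 nM active mouse MILI or MIWI piRISC (synthetic 5'-monophosphorylated piRNA guide) with or without 500 nM mouse GTSF1 at 33 °C for 1 min to 16 h. Uncleaved targets were sequenced and normalised to non-target controls, and the pooled three trials were fitted to a burst-and-steady-state model to give the pre-steady-state cleavage rate (min^-1; k3 is constrained to at most 1e-4). Sequence is the target site only; target names encode pairing extent (gX:gY) and contiguous / 1-mismatch / 2-mismatch / bulge geometry. Fits with R² ≤ 0 are excluded.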
For the sequence UCCUGGAUGUCCUUGCUUUGUAUUUAGUUA, the “pre-steady-state target cleavage rate” value was 0.00984 ± 0.0041. In the case of UCCUCCGACAGCUUGCAUAGUAUUUAGUUA, the “pre-steady-state target cleavage rate” value is 0.25 ± 0.017. In the case of UCCUCCUACAGCUUGCUUAGUAUUUAGUAA, the “pre-steady-state target cleavage rate” value was determined as 0.203 ± 0.017. As for “UCCUGGAUGUCCUUGCAUAGUAUUAUCAAA [g7:g19:cont:t1A]”, the “pre-steady-state target cleavage rate” value amounted to 0.0222 ± 0.0094. The same measure, in the same setting: in the case of UCCUGGUACAAGCUUGCAUAGUAUUUAGUUA it was 0.196 ± 0.024; in that of UCCUGGAUGAGCUUGCUAUAGUAUUUAGUUA, 0.00431 ± 0.0032; in that of UCCUGGAUGAGCUUGCAUUGUAUUUAGUUA, 0.139 ± 0.013. As to UCCUGGAACAGCUUGCAUAGUAUUAAGAAA, the “pre-steady-state target cleavage rate” value was found to be 0.154 ± 0.045.

As to UCCUCCUACAGCUUGGAUAGUAUUUAGUAA, the “pre-steady-state target cleavage rate” value was 0.208 ± 0.02. Consider UCCUGGAACAGGUUGCAUAGUUUUUAGUUA, for which the “pre-steady-state target cleavage rate” value was 0.0335 ± 0.0065. Same read-out and setting: next, UCCUGGAUCAGCUUGCAAAGUAAUUAGUUA: 0.0974 ± 0.011; UCCUCCUUCAGCUUGCAUAGUUUUUAGUUA: 0.0603 ± 0.0091; “UCCUCCUACAGCUUGCAUAGUAUUUAGUUC [g2:g26:cont:t1C]”: 0.283 ± 0.016. With UCCUGGAACAGCUUGCUAAGUAUUUAGUUA, the “pre-steady-state target cleavage rate” value turned out to be 0.129 ± 0.015. For the sequence UCCUGCUACAGCUGGCAUAGUAUUUAGUUA, the “pre-steady-state target cleavage rate” value was determined as 0.293 ± 0.019. Consider UCCUGCUACAGCAUGCUUAGUAUUUAGUUA, for which the “pre-steady-state target cleavage rate” value was 0.255 ± 0.017. With UCCUGGUACAGGUUGCAUAGUAUUUAGUAA, the “pre-steady-state target cleavage rate” value is 0.287 ± 0.04.

UCCUGGAACAUGCUUGCAUAGUAUUUAGUUA: the “pre-steady-state target cleavage rate” value was 0.184 ± 0.011. Consider UCCUGGAUGAGCUUGCAUAGUAUUUUAGUUA, for which the “pre-steady-state target cleavage rate” value is 0.163 ± 0.019. Same read-out and setting: in the case of UCCUGGAACAGCUUGCAUUGUAUUUACUUA it was 0.163 ± 0.028; in that of UCCUGGUACAGGAUGCAUAGUAUUUAGUUA, 0.215 ± 0.021. In the case of UCCUGGAUGAGCUUGCAUAGUAAUUACUUA, the “pre-steady-state target cleavage rate” value stood at 0.00616 ± 0.004.

Regarding UCCUGGUACAGGUUGCAUAGUUUUUAGUUA, the “pre-steady-state target cleavage rate” value was found to be 0.039 ± 0.011.

The same test, now with this note: auxiliary factor: none (no GTSF1).
In the case of UCCUGGAUGUCCUUGCUUUGUAUUUAGUUA, the “pre-steady-state target cleavage rate” value is 0.00458 ± 0.0025. Regarding UCCUCCGACAGCUUGCAUAGUAUUUAGUUA, the “pre-steady-state target cleavage rate” value amounted to 0.00881 ± 0.0021. The same measure, in the same setting: in the case of UCCUCCUACAGCUUGCUUAGUAUUUAGUAA it was 0.0037 ± 0.0021; in that of UCCUGGUACAAGCUUGCAUAGUAUUUAGUUA, 0.0121 ± 0.0042; in that of UCCUGGAUGAGCUUGCAUUGUAUUUAGUUA, 0.00846 ± 0.0023. Same read-out and setting: next, UCCUCCUACAGCUUGGAUAGUAUUUAGUAA: 0.00459 ± 0.0023. Consider UCCUGGAACAGGUUGCAUAGUUUUUAGUUA, for which the “pre-steady-state target cleavage rate” value stood at 0.00467 ± 0.0021. In the case of UCCUGGAUCAGCUUGCAAAGUAAUUAGUUA, the “pre-steady-state target cleavage rate” value is 0.00502 ± 0.0023.

In the case of UCCUCCUUCAGCUUGCAUAGUUUUUAGUUA, the “pre-steady-state target cleavage rate” value was 0.00556 ± 0.0016. Regarding “UCCUCCUACAGCUUGCAUAGUAUUUAGUUC [g2:g26:cont:t1C]”, the “pre-steady-state target cleavage rate” value turned out to be 0.0143 ± 0.0047.

Regarding UCCUGGAACAGCUUGCUAAGUAUUUAGUUA, the “pre-steady-state target cleavage rate” value was found to be 0.00361 ± 0.0028. Still for that read-out and setting: next, UCCUGCUACAGCUGGCAUAGUAUUUAGUUA: 0.00759 ± 0.0024; UCCUGCUACAGCAUGCUUAGUAUUUAGUUA: 0.00606 ± 0.0028.

For the sequence UCCUGGUACAGGUUGCAUAGUAUUUAGUAA, the “pre-steady-state target cleavage rate” value is 0.00626 ± 0.0028. With UCCUGGAACAUGCUUGCAUAGUAUUUAGUUA, the “pre-steady-state target cleavage rate” value came out at 0.00694 ± 0.0023. With UCCUGGAUGAGCUUGCAUAGUAUUUUAGUUA, the “pre-steady-state target cleavage rate” value turned out to be 0.00807 ± 0.0028.

Consider UCCUGGUACAGGAUGCAUAGUAUUUAGUUA, for which the “pre-steady-state target cleavage rate” value came out at 0.0111 ± 0.0037. Same read-out and setting: next, UCCUGGUACAGGUUGCAUAGUUUUUAGUUA: 0.00732 ± 0.0043.
